# An excerpt weighted towards active compounds, which were near 5.2% of everything screened.
# APOBEC3G inh: inhibitors of human APOBEC3G DNA deaminase | Q9HC16 | 330,000 compounds, 0.28% hits | inhibition, % at 20 µM | recombinant A3G, ssDNA deamination FAM/TAMRA fluorescence;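 active means inhibition of at least 40% at 20 µM, with no more than 30% in the related APOBEC3A deaminase screen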;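 further: plate controls were DMSO wells with A3G for no effect and wells lacking A3G enzyme for full effect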
# NRP1-CendR mod: NRP-1/CendR interaction modulation | O14786 | FAM-RPARPAR peptide binding to NRP-1, fluorescence polarization | inhibition, % at 25 µM | 360,000 compounds, 0.85% hits | AID 602438;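 active means inhibition or corrected inhibition above about 18%, plus a signal ratio from 0.5 to 1.5, limit read from the data, passing the limit was not always enough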
# Target sequence (O14786 whole entry, looked up): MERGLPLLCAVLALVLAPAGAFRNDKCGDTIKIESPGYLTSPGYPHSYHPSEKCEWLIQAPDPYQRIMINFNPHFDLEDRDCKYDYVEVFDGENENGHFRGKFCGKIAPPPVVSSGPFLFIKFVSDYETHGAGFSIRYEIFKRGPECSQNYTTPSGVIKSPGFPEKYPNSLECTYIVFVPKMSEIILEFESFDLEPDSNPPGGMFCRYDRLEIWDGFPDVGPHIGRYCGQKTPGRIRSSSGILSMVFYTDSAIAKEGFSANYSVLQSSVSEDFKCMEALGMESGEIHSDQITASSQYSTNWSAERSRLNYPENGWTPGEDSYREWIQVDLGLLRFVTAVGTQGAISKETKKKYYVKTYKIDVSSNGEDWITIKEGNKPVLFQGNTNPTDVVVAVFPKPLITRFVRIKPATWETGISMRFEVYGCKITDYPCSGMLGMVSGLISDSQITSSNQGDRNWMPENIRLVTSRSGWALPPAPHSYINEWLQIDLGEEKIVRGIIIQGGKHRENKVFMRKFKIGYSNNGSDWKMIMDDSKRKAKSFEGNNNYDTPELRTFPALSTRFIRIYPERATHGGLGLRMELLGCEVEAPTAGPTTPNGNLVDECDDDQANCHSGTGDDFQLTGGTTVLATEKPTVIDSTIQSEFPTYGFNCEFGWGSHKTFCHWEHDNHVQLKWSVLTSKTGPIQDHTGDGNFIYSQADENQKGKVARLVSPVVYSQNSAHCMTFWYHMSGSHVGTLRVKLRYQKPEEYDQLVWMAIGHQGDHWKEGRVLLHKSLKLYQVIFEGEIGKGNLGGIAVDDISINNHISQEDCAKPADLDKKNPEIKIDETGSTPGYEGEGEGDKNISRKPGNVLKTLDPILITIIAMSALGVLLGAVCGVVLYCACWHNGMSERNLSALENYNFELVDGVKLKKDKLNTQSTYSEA
# ALR H2O2 inh: blocks human ALR sulfhydryl oxidase activity | P55789 | purified ALR, DTT oxidation, H2O2 HRP-luminol luminescence | AID 485317 | inhibition, % (test concentration not listed) | 290,000 compounds, 3.8% hits;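 active means mean replicate inhibition above about 79%, with every replicate also reaching it, limit read from the data; inconclusive means only one of the two criteria met; inactive means mean below limit and not every replicate reaching it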
# Yeast superoxide: yeast age-related superoxide inhibition as caloric restriction mimetic; S. cerevisiae aged cells, superoxide DHE fluorescence; active compounds read low; superoxide response (% of plate mean), % at 10 µM; 330,000 compounds, 0.18% hits; AID 2690;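 active means superoxide response under a set limit, about three screen SD below normal, cut at about 65% in these data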;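 further: yeast aged for seven days with compound at 30 °C before DHE staining; 100% = average MFI of all compound-treated wells on the plate with controls excluded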
# M18AAP inhibitor: blocks P. falciparum M18 aspartyl aminopeptidase. recombinant PfM18AAP, H-Glu-NHMec fluorogenic cleavage. inhibition, % at 7.35 µM. 290,000 compounds, 1.2% hits. AID 1822;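 active means inhibition above the campaign mean inhibition over all tested compounds plus 3 SD, cut at about 28% in these data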;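 further: 0% = plate median of test compound wells and 100% = 2 mM ZnCl2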
# APOBEC3A inh: human APOBEC3A DNA deaminase inhibition | P31941 | recombinant A3A, FAM/TAMRA ssDNA deamination fluorescence | inhibition, % at 20 µM | 330,000 compounds, 0.41% hits | AID 493011;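 active means at least 40% inhibition at 20 µM here, with at most 30% in a related deaminase screen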;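 further: plate controls were A3A with DMSO for no effect and wells lacking A3A enzyme for full effect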
# * = called active by the depositor; ? = inconclusive; · = no result given.
SMILES,APOBEC3G inh,NRP1-CendR mod,ALR H2O2 inh,Yeast superoxide,M18AAP inhibitor,APOBEC3A inh
Cc1ccc(C(=O)NCC(=O)OCC(=O)Nc2ccc(Cl)cn2)cc1,-4,10,-6,89,·,-1
Cn1nnnc1SCc1nnc(-c2ccccc2Br)o1,-6,-2,0,86,1,-2
C/C(=N\Nc1ccccc1)c1cc2ccccc2oc1=O,-9,-10,93*,96,3,1
COc1cc(/C=C2/C(=O)NN(c3ccc(Cl)cc3)C2=O)cc(Br)c1O,24,-214,98*,96,9,16
Oc1cc(NCCN2CCOCC2)cc2cccnc12,3,29*,24,146,·,-2
COc1ccc(CN(C)C(=O)CCNS(=O)(=O)c2ccccc2)c(OC)c1,·,29*,·,·,·,·
COc1ccc(C(C[N+](=O)[O-])c2c(C)[nH]c3ccccc23)cc1OC (stereo not given),-10,8,-17,138,20,-4
Cc1cs/c(=N\N=C2CCCCC2)n1Cc1ccco1,-6,1,96*,96,9,0
COc1ccc(C2=CC3=CC(=O)C(C)(O)C(=O)C3=CO2)cc1 (stereo not given),5,·,·,104,·,6
CCOC(=O)C1=C(C)N(Cc2ccccc2)C(=O)NC1c1ccc(OC)cc1 (stereo not given),-4,-4,-13,102,1,1
CNC(=O)c1sc(N2N=C3/C(=C/c4ccccc4)CCCC3C2c2ccccc2)nc1C (stereo not given),-5,-41,99*,86,-1,-2
O=S(=O)(c1ccccc1)c1ccccc1/C=N\O,6,0,-3,89,1,4
COc1ccc(-c2nc(CSCC(=O)NC3CCN(Cc4ccccc4)CC3)c(C)o2)cc1OC,-6,0,99*,100,1,-5
CCCCc1c(O)nc(SCC(=O)N2CCOCC2)[nH]c1=O,-6,-6,98*,90,-1,-8
COc1cccc(/C=N/NC(=S)Nc2cccc(C(=O)O)c2)c1,-4,8,28,114,29*,2
CCCOc1ccc(-c2cnc(N)s2)cc1,-7,3,98*,91,2,-5
CCOc1ccc(NC(=O)C2CCC(N3C(=O)C4CC=CCC4C3=O)CC2)cc1 (stereo not given),-4,29*,-6,125,-4,-4
CCn1c(SCC(=O)Nc2ccccc2Cl)nnc1C1CC1,-15,-2,-1,108,-4,1
O=C(CSCc1cc(=O)n2ccsc2n1)Nc1ccccc1,-1,2,99*,101,-8,-6
COc1ccc(/C=N/NC(=O)c2ccc(CSc3nc(C)cc(C)n3)cc2)cc1O,-4,-7,77*,79,2,-2
Fc1ccc(CN2C3=NCCCN3c3ccccc32)cc1,-4,-2,3,112,-11,-3
CCN(CC)CC(=O)Nc1ccc(-c2nc3cc(NC(=O)CN(CC)CC)ccc3o2)cc1,-5,17*,-20,87,-11,3
COc1cc(/C=C2\SC(=O)N(c3ccccc3Cl)C2=O)cc([N+](=O)[O-])c1O,·,6,·,·,2,·
CC(=O)Nc1ccccc1-c1ccccc1[N+](=O)[O-],·,-2,·,·,·,·
O=C1OC(N2C(=O)CC[C@H]2C(=O)NCC2CCCO2)c2ccccc21 (stereo not given in full),-9,22*,-7,112,3,-2
SMILES,APOBEC3G inh,NRP1-CendR mod,ALR H2O2 inh,Yeast superoxide,M18AAP inhibitor,APOBEC3A inh
N=C1C(=O)OCC1c1cc(Cl)ccc1NC(=O)Nc1ccccc1 (stereo not given),-2,39*,-3,107,13,-4
Cc1cc(C)cc(OCC(=O)N/N=C/c2ccccn2)c1,-3,3,-5,83,0,1
COc1cnc(-c2ccccn2)nc1Oc1ccccc1Cl,-6,0,98*,102,-4,1
CCN1CCN(c2ccc(NC(=O)c3ccc4c(c3)OCO4)cc2)CC1,-2,10,-14,87,-4,0
CCSc1nnc(NC(=O)c2ccc3nc[nH]c3c2)s1,3,-7,1,97,·,-1
Cc1oc(-c2ccccc2F)nc1CS(=O)CC(=O)NC1CCCCC1 (stereo not given),-3,12,98*,104,-2,2
COc1ccc(C2c3sc(=O)[nH]c3SC3C4CCC(C4)C23)cc1OC (stereo not given),-3,-8,4,102,7,-2
O=C(O)c1ccc(NC(=O)c2ccc3c(c2)C(=O)N(CC2CCCO2)C3=O)cc1 (stereo not given),-6,6,0,83,0,0
CCc1ccc(N(C(=O)C(F)(F)F)C(C(=O)NC2CCCCC2)c2ccncc2)cc1 (stereo not given),0,13,-3,110,0,-4
Cc1ccc(-c2nc3ncccn3c2Nc2ccc3c(c2)OCCO3)o1,2,-3,99*,104,12,0
O=C(C1CCN(S(=O)(=O)c2ccc(Br)s2)CC1)N1CCc2ccccc21,-2,43*,·,86,4,-4
Cc1ccc(C(=O)CSc2nccn2-c2ccccc2)cc1,-6,-14,·,97,3,3
O=C(CCc1ccncc1)N1CCCC(Nc2ccc(F)cc2)C1 (stereo not given),-4,-2,56,109,3,-2
Cc1ccc(S(=O)(=O)c2nc(-c3ccc(F)cc3)oc2SCC(=O)NCC2CCCO2)cc1 (stereo not given),-3,10,-21,105,-9,1
C=C1CCN([C@@H](CC(C)C)C(=O)NCc2ccc(Cl)cc2)S(=O)(=O)c2ccccc21,-8,18,0,109,·,-3
CC1CN(Cc2c(O)ccc3c(=O)c(-c4ccccc4)coc23)CC(C)O1 (stereo not given),-1,38*,·,97,-1,0
CCC(C)Nc1nc2c(c(=O)[nH]c(=O)n2C)n1CCCc1ccccc1 (stereo not given),7,9,82*,109,4,-5
CCOC(=O)C1CCCN(C2=NC(=O)/C(=C/c3ccc(O)c(OCC)c3)S2)C1 (stereo not given),-10,-72,96*,104,0,-3
Cc1ccc(/C=N/n2c(C3CCCCC3)n[nH]c2=S)s1,-5,11,-11,113,6,-5
COC(=O)Cc1[nH]n(-c2nc3ccccc3s2)c(=O)c1C(C)=O,-5,-19,98*,100,-1,-2
NS(=O)(=O)c1cccc(NC(=O)c2cccc(Oc3ccccc3)c2)c1,1,-1,·,97,-2,-3
Cc1cc(C)nc(Sc2ncnc3c2oc2ccccc23)n1,-6,-8,38,114,-6,-3
CCN(CC(=O)NC(=O)NCc1ccco1)Cc1nc2ccccc2c(=O)[nH]1,3,-17,-5,107,8,6
COc1cc(Nc2c3c(nc4ccccc24)CCC3)cc(OC)c1OC,-7,1,99*,94,2,-3

# Source: PubChem (several laboratories)
